Active and inactive are the calls of the source. Unless noted, no rule for the calls is given here.

Among the data in PubChem BioAssay are composite z-score and z-score values, retold here.

The nature of assay [1]: compounds binding Alexa647 anti-His antibody – biochemical, small-molecule microarray, 635 nm fluorescence, artefact control for SMM control protein annotation, primary screen (AID 1128).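 Also: score merges feature fluorescence with signal-to-noise for each printed compound spot.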 Particulars: higher = more signal.
The test system of assay [2] is Human papillomavirus type 1a E7 protein (residues 1-88). Put plainly: HPV1a E7 small-molecule binders, primary screen, biochemical, small-molecule microarray, residues 1-88, 635 nm (AID 1129). The note with it: small-molecule microarray binding, fluorescence 635 nm; higher = more signal.
The target in assay [3] is Focal adhesion kinase 1 (Homo sapiens) (UniProt Q05397). Put plainly: PTK2 protein binding on printed compound slides – biochemical, small-molecule microarray, 635/667 nm fluorescence, BSA, DTT, primary screen (AID 1130).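 Also: composite of spot emission at 667 nm and signal to noise over triplicate slides.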 The note with it: 635 nm fluorescence, higher = more signal.
Chain of Focal adhesion kinase 1 (Homo sapiens) (Q05397 whole entry, looked up): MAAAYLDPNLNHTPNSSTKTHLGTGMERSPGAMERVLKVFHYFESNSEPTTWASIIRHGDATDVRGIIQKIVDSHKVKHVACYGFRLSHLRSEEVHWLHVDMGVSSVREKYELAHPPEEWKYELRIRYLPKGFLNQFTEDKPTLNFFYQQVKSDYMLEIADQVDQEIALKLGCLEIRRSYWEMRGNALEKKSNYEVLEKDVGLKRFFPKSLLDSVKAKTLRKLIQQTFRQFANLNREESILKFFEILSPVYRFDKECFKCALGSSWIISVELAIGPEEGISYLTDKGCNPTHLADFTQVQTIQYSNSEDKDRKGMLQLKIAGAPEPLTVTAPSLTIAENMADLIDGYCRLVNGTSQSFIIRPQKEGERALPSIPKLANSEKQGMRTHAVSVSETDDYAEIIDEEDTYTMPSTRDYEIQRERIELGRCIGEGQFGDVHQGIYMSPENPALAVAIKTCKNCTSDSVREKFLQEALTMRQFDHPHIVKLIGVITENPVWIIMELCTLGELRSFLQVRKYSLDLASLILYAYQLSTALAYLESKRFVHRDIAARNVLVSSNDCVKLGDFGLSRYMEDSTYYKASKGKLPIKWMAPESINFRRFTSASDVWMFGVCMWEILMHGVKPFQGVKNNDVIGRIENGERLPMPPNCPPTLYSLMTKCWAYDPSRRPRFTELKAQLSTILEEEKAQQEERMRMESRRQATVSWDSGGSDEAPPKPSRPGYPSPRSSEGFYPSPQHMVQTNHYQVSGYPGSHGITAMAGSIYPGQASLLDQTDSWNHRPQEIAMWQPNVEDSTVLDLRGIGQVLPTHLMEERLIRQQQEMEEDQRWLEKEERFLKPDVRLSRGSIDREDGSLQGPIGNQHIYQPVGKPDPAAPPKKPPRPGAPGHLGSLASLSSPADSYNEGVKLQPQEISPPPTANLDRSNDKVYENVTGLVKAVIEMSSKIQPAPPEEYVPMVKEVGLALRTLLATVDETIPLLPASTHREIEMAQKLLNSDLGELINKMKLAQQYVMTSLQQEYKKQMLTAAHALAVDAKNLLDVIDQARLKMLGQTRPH
Assay [4] deals with Fibrinogen (Alexa647-labelled). Put plainly: Alexa647-fibrinogen binding to printed small molecules – biochemical, small-molecule microarray, 635/667 nm fluorescence, artefact control for SMM control-protein annotation, profiling panel (AID 1131).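 Also: z-score merges 667 nm fluorescence with per-spot signal-to-noise over triplicate slides.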 Particulars: fibrinogen-A647 binding fluorescence, higher = more signal.
Assay [5] concerns the target Follistatin (Homo sapiens) (UniProt P19883). Put plainly: FST protein binding to printed compounds – biochemical, small-molecule microarray, 635/667 nm fluorescence, primary screen (AID 1132). Particulars: 635 nm fluorescence, higher = more signal.
Assay [6] deals with Fibroblast growth factor 2 (Homo sapiens) (UniProt P09038). Kind of assay: basic fibroblast growth factor binding to printed compounds – biochemical, small-molecule microarray, 635/667 nm fluorescence, primary screen (AID 1133). Particulars: FGF2, fluorescence 635/667, higher = more signal.
Chain of Fibroblast growth factor 2 (Homo sapiens) (P09038 whole entry, looked up): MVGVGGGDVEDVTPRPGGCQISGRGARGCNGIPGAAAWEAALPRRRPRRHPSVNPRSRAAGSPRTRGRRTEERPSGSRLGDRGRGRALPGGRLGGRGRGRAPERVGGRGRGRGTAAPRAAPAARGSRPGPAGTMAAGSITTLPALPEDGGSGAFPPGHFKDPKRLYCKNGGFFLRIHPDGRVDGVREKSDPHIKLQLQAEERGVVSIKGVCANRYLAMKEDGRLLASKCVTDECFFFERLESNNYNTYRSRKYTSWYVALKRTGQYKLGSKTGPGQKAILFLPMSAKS
Assay [7] can be described thus: JC-1 mitochondrial potential readout, lung cancer cells – cell-based, A549, JC-1 fluorescence, basal, 24 h, 100 nL, profiling panel (AID 1138).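 Also: A549 lung adenocarcinoma cells under basal conditions with no added stimulus; test concentration not given here.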 Particulars: higher = more signal.
For assay [8], the system named is Lefty1. Kind of assay: Lefty1 protein binding to printed compounds – biochemical, small-molecule microarray, 635/667 nm fluorescence, primary screen (AID 1139). The note with it: fluorescence 635/667, higher = more signal.
In assay [9] the test system is wheat germ agglutinin (Triticum aestivum), Alexa647-labelled. Put plainly: Alexa647-WGA lectin binding to printed small molecules – biochemical, small-molecule microarray, 635/667 nm fluorescence, artefact control for SMM control-protein annotation, profiling panel (AID 1140).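 Also: score merges 667 nm feature emission with signal to noise over triplicate slides.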 The note with it: WGA-A647 binding, 635 nm fluorescence, higher = more signal.
Assay [10] deals with Luciferin 4-monooxygenase (Photinus pyralis) (UniProt P08659). Kind of assay: inhibition of purified Photinus pyralis luciferase – biochemical, luminescence, purified enzyme, 2006 set, primary screen (AID 1141).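 Also: cell-free assay with purified firefly luciferase at 100 ng per well in PBS; test concentration not given here.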 The note with it: purified firefly luciferase, SteadyGlo luminescence, 30 min; higher = more signal, called active from +8 up or from −8 down.
Chain of Luciferin 4-monooxygenase (Photinus pyralis) (P08659 whole entry, looked up): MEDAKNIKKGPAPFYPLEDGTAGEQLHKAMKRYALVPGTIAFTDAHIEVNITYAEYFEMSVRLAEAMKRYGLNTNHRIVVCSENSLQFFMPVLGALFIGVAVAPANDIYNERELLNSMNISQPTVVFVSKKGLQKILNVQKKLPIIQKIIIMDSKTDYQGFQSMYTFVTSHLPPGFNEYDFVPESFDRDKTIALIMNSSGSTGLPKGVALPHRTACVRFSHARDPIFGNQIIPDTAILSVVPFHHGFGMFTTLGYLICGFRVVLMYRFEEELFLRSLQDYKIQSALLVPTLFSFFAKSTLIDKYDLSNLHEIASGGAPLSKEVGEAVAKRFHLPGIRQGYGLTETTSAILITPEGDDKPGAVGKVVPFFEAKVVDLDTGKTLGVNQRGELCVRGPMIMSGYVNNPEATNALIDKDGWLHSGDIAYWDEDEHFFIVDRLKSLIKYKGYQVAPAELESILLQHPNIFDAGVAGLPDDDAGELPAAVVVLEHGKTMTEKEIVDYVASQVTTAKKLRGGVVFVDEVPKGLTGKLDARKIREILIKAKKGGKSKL
The test system of assay [11] is Wnt5a (protein binding on small-molecule microarray). Kind of assay: small molecules binding Wnt5a protein – biophysical, small-molecule microarray, 635/667 nm fluorescence, primary screen (AID 1142).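 Also: fluorescence read at 667 nm with signal to noise per printed feature.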 The note with it: 635 nm fluorescence, higher = more signal.
A short description of assay [12]: ATP-based viability of Huh7 replicon cells – cell-based, CellTiter-Glo luminescence, basal, 48 h, cytotoxicity control for HCV replication inhibitor project, primary screen (AID 1143).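 Also: Huh7 hepatoma cells carrying a hepatitis C replication reporter with no stimulus; test concentration not given here.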 Particulars: higher = more signal, called active from +8 up or from −8 down. In general terms: In antiviral work, replicon cells carry a viral genome segment that copies itself.
A short description of assay [13]: Pseudomonas biofilm growth suppression – PAO1 strain, BacTiter-Glo luminescence, LB-PBS, primary screen (AID 1144). The note with it: P. aeruginosa PAO1 biofilm, 12 h, higher = more signal.
A short description of assay [14]: basal CRE-LacZ reporter activity in PC12 – cell-based, unstimulated, primary screen (AID 1145). Particulars: no forskolin, luminescence, 4.5 h, higher = more signal, called active from +8 up or from −8 down.
Assay [15] can be described thus: forskolin-driven CRE-LacZ activity in PC12 – cell-based, CRE-LacZ reporter, forskolin-stimulated, primary screen (AID 1146).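 Also: PC12 cells with 6xCRE LacZ reporter stimulated by forskolin 10 µM; beta-galactosidase reporter signal reflecting CREB driven transcription.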 The note with it: luminescence, 4.5 h, higher = more signal, called active from +8 up or from −8 down.
Assay [16] concerns the target Streptavidin (Streptomyces avidinii) (UniProt P22629). Kind of assay: compounds binding control protein streptavidin – biophysical, small-molecule microarray, 635/667 nm fluorescence, artefact control for SMM compound annotation, primary screen (AID 1147).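 Also: signal reflects streptavidin binding to arrayed compounds as a control protein.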 The note with it: higher = more signal.
Assay [17] is described as follows: probe aInhba binding on compound microarray – biochemical, small-molecule microarray, 635/667 nm fluorescence, primary screen (AID 1148).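 Also: score merges 667nm spot fluorescence with signal-to-noise for antibody binding to printed compounds.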 Particulars: higher = more signal.
For assay [18], the target named is Torsin-1A (Homo sapiens) (UniProt O14656). Kind of assay: TOR1A wild-type binding on microarray – cell lysate, small-molecule microarray, lysate, 635/667 nm, primary screen (AID 1149). The note with it: COS7 hTOR1A-WT lysate, 635 nm fluorescence, higher = more signal.
Chain of Torsin-1A (Homo sapiens) (O14656 whole entry, looked up): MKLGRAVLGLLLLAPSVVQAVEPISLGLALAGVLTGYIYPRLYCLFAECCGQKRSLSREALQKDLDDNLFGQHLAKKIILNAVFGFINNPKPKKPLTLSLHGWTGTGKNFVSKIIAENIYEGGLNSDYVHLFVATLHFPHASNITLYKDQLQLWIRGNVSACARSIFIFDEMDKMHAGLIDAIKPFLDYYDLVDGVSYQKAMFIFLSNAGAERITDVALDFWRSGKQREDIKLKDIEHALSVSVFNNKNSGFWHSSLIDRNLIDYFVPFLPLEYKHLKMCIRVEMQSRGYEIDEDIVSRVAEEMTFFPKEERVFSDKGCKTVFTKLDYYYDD
Assay [19] shares this target. Put plainly: torsin A mutant lysate binding on microarrays – cell lysate, small-molecule microarray, COS7 lysate, 635/667 nm fluorescence, primary screen (AID 1150).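 Also: score pools 667 nm emission and signal to noise measuring lysate protein binding.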 Particulars: COS7 hTOR1A mutant lysate, 635 nm fluorescence, higher = more signal.
Assay [20] concerns Sonic hedgehog protein (Shh). Kind of assay: Sonic hedgehog microarray binding compounds – biochemical, small-molecule microarray, 635/667 nm fluorescence, primary screen (AID 1151).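 Also: Shh protein binding to compounds spotted on small-molecule microarray slides; score combines spot fluorescence intensity with signal-to-noise across triplicate slides.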 Particulars: 635 nm fluorescence, higher = more signal.

Chain of Streptavidin (Streptomyces avidinii) (P22629 whole entry, looked up): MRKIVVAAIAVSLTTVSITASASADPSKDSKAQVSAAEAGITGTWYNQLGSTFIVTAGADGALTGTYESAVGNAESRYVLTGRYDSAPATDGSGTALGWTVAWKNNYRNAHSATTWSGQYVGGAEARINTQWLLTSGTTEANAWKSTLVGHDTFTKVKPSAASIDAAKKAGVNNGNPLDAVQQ
Chain of Follistatin (Homo sapiens) (P19883 whole entry, looked up): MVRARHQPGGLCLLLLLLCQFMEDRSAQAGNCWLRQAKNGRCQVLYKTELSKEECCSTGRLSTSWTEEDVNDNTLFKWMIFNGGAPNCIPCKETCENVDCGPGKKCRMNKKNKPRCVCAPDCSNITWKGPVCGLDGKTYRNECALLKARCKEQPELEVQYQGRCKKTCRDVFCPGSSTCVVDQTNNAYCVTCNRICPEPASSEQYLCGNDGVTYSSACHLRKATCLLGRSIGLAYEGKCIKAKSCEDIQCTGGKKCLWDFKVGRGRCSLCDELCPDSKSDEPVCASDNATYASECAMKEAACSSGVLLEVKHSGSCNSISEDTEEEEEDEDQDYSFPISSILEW

Consider `O=C1C=C(c2ccccc2)C(=O)c2ccc([C@H]3Oc4ccccc4S(=O)(=O)N4CCC[C@@H]34)cc21`, for which the composite z-score in assay [1] is -0.398; in assay [2], -0.315; in assay [3] it was -0.29; in assay [4], -0.506; in [5], 0.428; in [6] it was -0.0096. In addition, the composite z-score in assay [8] is 0.203; in assay [9], -0.0704; in assay [11], 0.34; in assay [16], -0.309; in assay [17], -0.258; in [18], 0.0359. The composite z-score was found to be 1.97 in [19] and 0.222 in assay [20]. For the same molecule, the z-score in assay [7] was -1.69; in [10], -2.04 (inactive); in assay [12], -6.42 (inactive); in assay [13], 0.016 (inactive); in assay [14], 9.47 (active); in assay [15], 33 (active).
With `CCOC(=O)C[C@H]1[C@H](OC(=O)c2cc3ccccc3oc2=O)[C@@H](NC(=O)c2ccc(-c3ccccc3)cc2)c2cc(OCCCO)ccc2N1C(=O)c1ccccc1`, the composite z-score was 0.942 in assay [1]; 1.2 in assay [2]; 0.309 in assay [3]; 0.711 in assay [4]; 1.34 in assay [5]; 0.92 in assay [6]. Moreover, the composite z-score in [8] is 1.16; in [9], 0.997; in [11], 0.624; in assay [16], 0.509; in [17] it was 0.027; in [18] it was 1.4. In addition, the composite z-score in assay [19] was -0.0812; in [20] it was 1.87. Also, the z-score in assay [7] was -1.24; in assay [10] it was 0.207 (inactive); in [12] it was -2.84 (inactive); in assay [13], 1.02 (inactive); in [14], 5.66 (inactive); in assay [15] it was -0.818 (inactive).
In the case of `COC(=O)[C@@]1(Cc2ccc(OC)cc2)[C@H]2c3cc(C(=O)N(C)C)n(C[C@H](O)CO)c3C[C@H]2CN1C(=O)c1ccccc1`, the composite z-score in assay [1] is 0.396; in assay [2], 1.2; in assay [3], 1.17; in [4] it was 0.904; in assay [5] it was 0.291; in assay [6] it was -1.16. The composite z-score is -0.908 in assay [8]; 1.34 in assay [9]; 0.533 in assay [11]; 1.41 in [16]; 0.116 in assay [17]; 0.219 in assay [18]. The composite z-score in assay [19] was 1.16; in assay [20] it was -0.753. Also, the z-score in [7] was 0.193; in [10], 0.543 (inactive); in assay [12], -2.58 (inactive); in [13], -0.0273 (inactive); in assay [14], 0.39 (inactive); in assay [15], 1.33 (inactive).
For the molecule `COC(=O)[C@@]1(Cc2ccc(OC)cc2)[C@H]2c3cc(C(=O)N4CCCC4)n(Cc4c(-c5ccccc5)noc4C)c3C[C@H]2CN1C(=O)c1ccccc1`, the composite z-score in [1] is 1.45; in assay [2], 1.27; in assay [3] it was 0.372; in assay [4], 0.695; in assay [5], 0.699; in [6], -0.298. Further, the composite z-score in [8] is 0.0669; in assay [9], 0.539; in [11] it was 1.01; in assay [16], 0.945; in [17], 0.659; in assay [18], 1.27. The results for the composite z-score in assay [19] and in [20] were 0.776 and -0.314, respectively. The z-score in [7] was -0.608; in assay [10], 2.05 (inactive); in assay [12] it was -3.29 (inactive); in assay [13], -0.452 (inactive); in assay [14], -0.185 (inactive); in assay [15], -0.531 (inactive).
For the molecule `COC(=O)[C@@]1(Cc2ccccc2)[C@H]2c3cc(C(=O)N(C)C)n(CCc4ccc(O)c(OC)c4)c3C[C@H]2CN1C(=O)c1ccccc1`, the composite z-score in assay [1] turned out to be 0.964; in [2] it was 0.88; in assay [3], 0.0098; in [4], 0.814; in assay [5], 0.168; in assay [6], 0.273. The composite z-score is 0.0511 in [8]; 0.0048 in assay [9]; 1.01 in assay [11]; 0.545 in assay [16]; 1.07 in [17]; 0.0405 in [18]. For the same molecule, the composite z-score in assay [19] was 0.212; in assay [20] it was -0.0598. Moreover, the z-score in assay [7] was 0.153; in [10], 0.554 (inactive); in assay [12], 0.394 (inactive); in assay [13] it was 0.333 (inactive); in assay [14], 0.201 (inactive); in assay [15], 0.334 (inactive).
